Shown are actives, neighbours in structure and some others; about 4.2% of the full set was active somewhere.
TIM10 inh – inhibits growth of TIM10 yeast strain; S. cerevisiae TIM10 strain growth, BacTiter-Glo luminescence, 24 h; inhibition, % at 10 µM; 330,000 tested, 1.4% active;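 active = inhibition of 40% or more at the single tested concentration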;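 note: wild-type TIM10 isogenic control strain grown at permissive 25 °C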
tim23-1 inh – growth inhibitors of tim23-1 mutant yeast; inhibition, % at 20 µM; 330,000 tested, 1.3% active; S. cerevisiae tim23-1 growth, BacTiter-Glo luminescence, 24 h;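 active = growth inhibition of the mutant yeast at or above 50%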;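 note: temperature-sensitive mutant grown at 25 °C; plate controls were DMSO-treated mutant yeast for no effect and medium wells lacking yeast for full effect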
PfHsp90 yeast 2 – reduces growth (ATP signal) of yeast expressing P. falciparum Hsp90; S. cerevisiae expressing PfHsp90, BacTiter-Glo ATP, 48 h; yeast lacking PDR1 and PDR3 efflux regulators; inhibition, % at 9.4 µM; 310,000 tested, 0.32% active; AID 504621;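 active = every replicate shows inhibition above about 80%, whatever the replicate mean, limit read from the data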;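 note: 0% = DMSO neutral controls and 100% = 20 µM radicicol positive controls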
tim10-1 inh – growth inhibitors of tim10-1 mutant yeast; inhibition, % at 20 µM; S. cerevisiae tim10-1 ts strain growth, BacTiter-Glo, 24 h; AID 463190; 330,000 tested, 2.2% active;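 active = inhibition of at least 40%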;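 note: mutant grown at 25 °C; 0% = DMSO wells with yeast and 100% = wells holding no yeast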
NLRP3 yeast inh – NALP3 inhibition in yeast; Yeast reconstituted NLRP3/ASC/caspase-1, beta-gal luminescence, 24 h; inhibition, % at 10 µM; 330,000 tested, 0.39% active;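 active = inhibition of 50% or more; inactive = inhibition below 50%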;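 note: plate controls were induced DMSO wells for no effect and uninduced yeast grown without galactose for full effect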
NALP1 yeast inh – blocks the NALP1 inflammasome reconstituted in yeast; inhibition, % at 10 µM; 280,000 tested, 0.61% active; S. cerevisiae NALP1/ASC/caspase-1 growth, X-gal OD620, 72 h; in the data active = inhibition mostly above about 24%, no sharp cut-off; inactive = mostly below about 32%
The depositor's hits bear a star; x = not tested or not shown; ! = a repeat was not active.

SMILES | TIM10 inh | tim23-1 inh | PfHsp90 yeast 2 | tim10-1 inh | NLRP3 yeast inh | NALP1 yeast inh
COc1ccccc1C(=O)NNC(=S)NC(=O)c1cccs1 | 0.9 | 9.4 | 91.7* | 0.2 | 23.3 | -8.9
COc1ccc(CCNC(=O)CSc2nc(=O)[nH]c3c2CCC3)cc1OC | -8.7 | 13.5 | 8.3 | 2.0 | 4.1 | x
NC(=O)c1cc([N+](=O)[O-])ccc1NCc1cnccn1 | -5.7 | 1.8 | -1.2 | -23.9 | 2.7 | x
CN(C(=O)CSc1nnc(-c2ccc(Cl)cc2)n1CC1CCCO1)C1CCS(=O)(=O)C1 (stereo not given) | 11.9 | -1.3 | -34.8 | 4.0 | -14.3 | -6.5
C#CCOCCOCCOCCNc1nc(N2CCN(C(=O)[C@H](CCCCN)n3cc([C@@H](N)CO)nn3)CC2)nc(N2CCN(C(=O)[C@H](Cc3cc4ccccc4[nH]3)n3cc([C@@H](N)CO)nn3)CC2)n1 | 6.8 | 10.7 | x | 1.6 | 24.8 | x
c1ccc(CCNc2ncnc3ccccc23)cc1 | 12.9 | -3.8 | -11.4 | 2.1 | 20.8 | 12.5
COc1ccc(S(=O)(=O)NNC(=O)c2ccccc2-n2cccc2)cc1 | 24.4 | 5.8 | 32.3 | 19.2 | 24.4 | 36.2*
O=C(c1cccc(C(F)(F)F)c1)N1CCc2c([nH]c3ccccc23)C1C(F)(F)F (stereo not given) | 11.9 | 31.2 | -2.6 | 23.9 | 38.8 | -6.3
Cn1nc(C(=O)N2CCN(c3ccccn3)CC2)c2ccccc2c1=O | -8.1 | -13.3 | -7.8 | -7.8 | 17.5 | x
CN1C/C(=C/c2ccncc2)C(=O)/C(=C/c2ccncc2)C1 | -5.5 | 13.9 | 5.6 | 0.1 | 7.3 | 65.7*
COc1ccc(CNC(=O)Cn2c(=O)oc3ccccc32)cc1OC | 3.3 | 3.5 | -2.6 | -2.3 | 14.3 | 43.1*
CCCCC1=CC2=C(c3ccco3)C(=O)C(C)(OC(=O)c3ccc(OC)cc3)C(=O)C2=CN1c1ccccc1 (stereo not given) | 13.2 | -0.5 | 4.3 | 7.6 | 8.9 | x
COc1ccccc1N1CCN(C(=O)C2=CC=CN3CCS(=O)(=O)N=C23)CC1 | 1.5 | -4.4 | -9.3 | 2.1 | 21.6 | x
COc1ccc2c(c1OC)C(=O)OC2Nc1nc(-c2ccc(-c3ccccc3)cc2)cs1 (stereo not given) | 30.5 | 45.1 | -25.0 | 2.7 | 19.5 | 58.1*
CSc1nc2c(c(=O)n1-c1ccc(C)cc1)SCC2 | 2.4 | 18.9 | x | 23.4 | 22.6 | 27.6*
Cn1nc(C(F)(F)F)c(-c2ccc(Br)cc2)c1NC(=O)c1cccnc1 | 12.0 | 8.9 | -5.8 | 22.7 | 21.5 | x
Cc1cc(S(=O)(=O)Nc2cc(C)c(O)c(C)c2)c(C)s1 | 24.4 | 18.8 | 6.3 | 24.6 | 1.4 | 40.0*
COc1ccccc1CCC(=O)N(C)CC(=O)Nc1ccc(F)cc1 | 9.0 | 6.7 | 6.7 | 8.6 | 4.4 | 1.2
Nc1nc(SCC(=O)Nc2ccc([N+](=O)[O-])cc2)[nH]c(=O)c1NC(=O)c1ccc(Br)cc1 | -8.3 | -13.8 | -2.1 | 2.6 | 15.0 | 26.9*
CC(C)(C)c1ccc(OCCCC(=O)NC2=NCCS2)cc1 | 11.4 | 15.1 | -7.8 | 29.5 | 34.9 | 36.1*
Cc1ccc(S(=O)(=O)NNC(=O)c2ccccc2-n2cccc2)cc1 | 22.4 | 26.9 | -10.1 | 34.0 | -16.1 | 10.6
C[C@@H]1CC=C[C@@H]2[C@H]1C(=O)N(Cc1ccccc1)[C@H]2c1cccc(Br)c1 | 6.6 | 43.8 | 7.9 | 25.9 | x | x
COc1cc(/C=N/Nc2ncnc3sc4c(c23)CCC4)ccc1O | x | x | 1.4 | x | x | x
Cc1ccc2nc(N(CCCN(C)C)C(=O)c3ccc4c(c3)CCCC4)sc2c1 | 9.7 | 18.3 | 35.4 | 22.8 | 40.0 | 51.6*
C[C@H](NC(=O)c1ccccc1Cl)C(=O)OC(C(=O)Nc1cc(C(F)(F)F)ccc1Cl)c1ccccc1 (stereo not given in full) | 13.7 | -4.3 | -24.5 | 17.1 | 7.0 | 35.4*
SMILES | TIM10 inh | tim23-1 inh | PfHsp90 yeast 2 | tim10-1 inh | NLRP3 yeast inh | NALP1 yeast inh
CC(C)=CCc1c2c(c3occ(-c4ccc(O)c(O)c4)c(=O)c3c1O)C=CC(C)(C)O2 | x | x | 101.9* | x | x | x
NNC(=S)NCc1ccc2c(c1)OCO2 | -57.0 | 10.7 | -8.9 | -18.9 | 10.4 | 104.7*
COc1cccc(-c2cc(C(=O)NCc3ccco3)no2)c1 | 15.0 | 35.5 | -7.8 | 17.0 | 17.5 | 29.2*
CCCc1nnc(SCC(=O)N2CCCCC2C)n1CCOC (stereo not given) | -1.4 | 10.5 | -21.9 | -4.2 | 4.7 | 24.0*
COc1ccc(OCc2nnnn2-c2ccccc2)cc1 | 4.3 | 17.5 | 2.2 | 11.8 | -3.3 | 33.0
C[C@H](NC(=O)c1ccco1)C(=O)NCCc1ccc(S(N)(=O)=O)cc1 | 1.1 | 9.1 | 10.0 | -16.5 | 3.4 | -2.5
CC(C)N(C(=S)Nc1cc(S(=O)(=O)N2CCOCC2)ccc1Cl)c1ccccc1 | 9.1 | 3.2 | -5.7 | -3.3 | 21.1 | 59.3*
COC(=O)Nc1ccc(S(=O)(=O)N2CCC(C(=O)N3CCCC(C)C3)CC2)cc1 (stereo not given) | 4.8 | 8.4 | 8.2 | 3.9 | 6.9 | 37.8*
COc1cccc(CNC(=O)Cn2ccc3cc(S(=O)(=O)N4CCC(C)CC4)ccc32)c1 | 0.4 | 7.9 | 5.0 | 5.8 | 10.9 | 17.7
COc1ccccc1CCC(=O)N(C)C1CCCN(Cc2ccccc2F)C1 (stereo not given) | 2.1 | 18.4 | 18.3 | 17.8 | 12.3 | 6.6
CC1(C(=O)c2ccccc2)C2c3c(ccc4ccccc34)OC(=O)C21C(=O)N1CCOCC1 (stereo not given) | -18.3 | -16.3 | 105.2* | -65.2 | 28.1 | 6.8
O=C1CC(C(=O)O)S/C(=N\N=C\c2ccc(Br)cc2)N1 (stereo not given) | -6.4 | -5.0 | -4.2 | 10.9 | -5.1 | 5.3
C=CCNC(=O)C1(c2ccccc2)CC1(Cl)Cl (stereo not given) | 13.0 | 6.8 | 30.7 | 6.7 | -8.6 | -12.1
Cc1cccc(CS(=O)(=O)Cc2ccc(C(=O)NC3CCCC3)o2)c1 | 1.6 | -8.3 | -4.6 | 0.4 | 17.9 | 6.8
COc1ccc(/C=C2\CCCc3c2nc2ccccc2c3C(=O)OCC(=O)c2c(N)n(C)c(=O)n(C)c2=O)cc1 | -1.3 | 14.7 | x | 16.0 | 12.0 | 22.7
O=c1[nH]cnc2scc(C3COc4ccccc4O3)c12 (stereo not given) | 15.4 | -10.3 | 41.6 | 29.9 | 6.2 | -2.9
COc1ccc(S(=O)(=O)NC2CC3CCC2C3)cc1Br (stereo not given) | -154.9 | 13.9 | 113.7* | -82.6 | 20.6 | 9.8
Cc1ccc(/C=C/C(=O)c2ccccc(=O)c2O)c(C)c1 | 22.1 | 47.0 | 105.7* | 37.4 | -2.4 | 5.6
Oc1ccc(C(c2nnnn2CCc2ccccc2)N2CCN(c3nc4ccccc4s3)CC2)cc1 (stereo not given) | 13.7 | 6.6 | -12.1 | 5.9 | 20.5 | x
CCCCN1C(=O)C(=O)N(CC(=O)Nc2ccccc2C(=O)OCC)C1=O | 0.6 | 21.0 | 3.5 | 22.3 | 5.9 | 15.5
CCN1CCN(C(=S)Nc2ccc(Cl)c(Cl)c2)CC1 | 3.6 | 12.1 | 15.5 | -3.7 | 7.8 | 50.8*
Cn1cccc1/C=C(/C#N)C(N)=S | -3.7 | 5.4 | 17.7 | 4.4 | 1.9 | 23.2
Cc1ccc(S(=O)(=O)CCC(=O)OCC(=O)c2cc(C)ccc2C)cc1 | -2.2 | 3.1 | -5.4 | -2.1 | 6.2 | x
CCOC(=O)n1c(SCC(N)=O)nc2ccccc21 | 5.5 | 6.2 | 3.4 | 10.4 | 1.7 | 26.1*
O=C1CC(N2CCN(c3nc4ccccc4s3)CC2)C(=O)N1Cc1cccs1 (stereo not given) | 28.2 | 26.0 | 104.6* | 8.9 | 16.5 | 4.4
CCCCCCCCCCCCCCCC[N+](C)(C)CCl | x | x | 104.6* | x | x | x

Compound activity deposited in PubChem by several laboratories.
